Assay outcomes as filed in PubChem.
PAD4 FP inh: inhibitors of human PAD4 | Q9UM07 | inhibition, % at 6.36 µM | actives 0.41% (n = 330,000) | recombinant PAD4, RCA probe fluorescence polarization;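 active = percent inhibition above a cutoff equal to the mean of all tested compounds plus 3 SD, cut at about 15% in these data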;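 note: 0% = PAD4 with RCA probe and DMSO and 100% = probe without PAD4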
LYPLA1 inh: counter-screen for PME1 inhibitors: inhibitors of human LYPLA1. actives 0.16% (n = 320,000). O75608. recombinant LYPLA1, FP-Rh probe fluorescence polarization. inhibition, % at 5.9 µM;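 active = inhibition above the mean of all tested compounds plus 3 SD, set per campaign, cut at about 14% in these data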;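 note: inhibitors block serine hydrolase probe labeling of LYPLA1 so polarization falls; 0% = enzyme with DMSO and 100% = wells lacking LYPLA1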
Target sequence (O75608 whole entry, looked up): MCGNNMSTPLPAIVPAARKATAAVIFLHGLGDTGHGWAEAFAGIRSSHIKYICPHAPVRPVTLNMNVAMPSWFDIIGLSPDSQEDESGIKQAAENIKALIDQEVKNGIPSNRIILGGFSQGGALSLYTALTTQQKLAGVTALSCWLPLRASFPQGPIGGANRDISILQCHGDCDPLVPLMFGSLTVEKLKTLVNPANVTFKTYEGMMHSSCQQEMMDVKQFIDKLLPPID
PME-1 inh: PME-1 (human) inhibition; recombinant PME-1, FP-Rh probe fluorescence polarization; inhibition, % at 5.9 µM; actives 0.53% (n = 320,000);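 active = inhibition above the campaign mean of all compounds plus 3 SD, cut at about 26% in these data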;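 note: competitive labeling of PME-1 active site by serine hydrolase directed probe; 0% = PME-1 with DMSO and 100% = wells lacking PME-1 enzyme; inhibitors block probe labeling so polarization falls and inhibition rises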
Fam108B counter: Fam108B inhibition, counter-screen for RBBP9 inhibitors | recombinant Fam108B, FP-Rh probe fluorescence polarization | inhibition, % at 9.51 µM | actives 0.33% (n = 300,000);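 active = inhibition above the screen mean inhibition plus 3 SD, computed separately per campaign, cut at about 18% in these data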;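 note: inhibitors lower polarization as less probe binds the enzyme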
GSTO1 counter: blocks human GSTO1 in RBBP9 counter-screen; recombinant GSTO1, activity-based probe fluorescence polarization; inhibition, % at 5.96 µM; actives 1.1% (n = 300,000); AID 1974;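 active = inhibition above the campaign mean inhibition plus 3 SD, cut at about 35% in these data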;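 note: 0% = GSTO1-1 with DMSO and 100% = wells lacking GSTO1-1 enzyme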
LYPLA2 inh: blocks human lysophospholipase 2, a PME1 counter-screen; AID 2177; inhibition, % at 5.9 µM; O95372; recombinant LYPLA2, FP-Rh probe fluorescence polarization; actives 0.38% (n = 320,000);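 active = inhibition above the screen-wide mean plus 3 SD, limit set per campaign, cut at about 26% in these data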;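 note: 0% = LYPLA2 with DMSO and 100% = wells lacking LYPLA2 enzyme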
Target sequence (O95372 whole entry, looked up): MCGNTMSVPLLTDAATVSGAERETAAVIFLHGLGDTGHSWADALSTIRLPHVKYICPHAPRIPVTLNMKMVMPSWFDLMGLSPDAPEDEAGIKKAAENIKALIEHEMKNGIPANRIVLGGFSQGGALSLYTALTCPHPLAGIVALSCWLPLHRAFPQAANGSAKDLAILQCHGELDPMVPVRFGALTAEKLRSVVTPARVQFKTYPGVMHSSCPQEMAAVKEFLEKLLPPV
LYPLA2 conf: counter-screen for PME1 inhibitors: confirmation of human LYPLA2 inhibitors; recombinant LYPLA2, FP-Rh probe fluorescence polarization; AID 2232; inhibition, % at 5.9 µM; shares compounds with LYPLA2 inh; actives 72% (n = 1,100);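 active = mean inhibition across replicates above the hit cutoff set in the primary screen, cut at about 26% in these data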;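 note: blocked labeling of the enzyme by serine hydrolase FP-Rh probe lowers polarization; 0% = enzyme with DMSO and 100% = wells lacking LYPLA2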
The depositor's hits bear a star; . = not tested or not shown. This is a sample that favours compounds with a hit; in the whole collection about 1.8% have one here.

SMILES	PAD4 FP inh	LYPLA1 inh	PME-1 inh	Fam108B counter	GSTO1 counter	LYPLA2 inh	LYPLA2 conf
O=C(COc1ccc([N+](=O)[O-])cc1)N/N=C/c1cc([N+](=O)[O-])ccc1N1CCOCC1	-1.3	1.7	5.8	5.1	6.7	35.1*	29.8*
O=c1[nH]n(-c2cccc3cccnc23)c(=O)c2ccccc12	-2.6	2.1	5.4	-0.6	16.4	5.0	.
O=C(Nc1ccc(N2CCN(C(=O)c3cccs3)CC2)cc1)c1ccccc1F	-3.3	5.2	7.5	1.1	-3.2	26.8*	15.3
Cc1nc2ccccc2n(CC(=O)Nc2cc(Cl)cc(Cl)c2)c1=O	-5.6	-1.6	-4.0	-0.4	-8.5	31.8*	42.4*
Cc1ccc2c(c1)N(C(=O)CSc1nncn1C)C(C)(C)c1ssc(=S)c1-2	13.2	3.8	7.4	5.8	-3.6	-0.7	.
O=C(COC(=O)c1ccc2c(c1[N+](=O)[O-])C(=O)c1ccccc1C2=O)NC1CC1	-18.2	-1.9	0.5	-1.8	34.8	-11.4	.
O=C(NC(=S)Nc1ccc(Cl)c(C(=O)O)c1)c1ccc(OCc2ccccc2)cc1	-6.8	7.9	4.4	-3.1	-7.2	36.5*	33.4*
C[C@@H]1Cc2c(O)c(O)cc(O)c2C(=O)O1	-2.6	1.8	-2.6	0.9	27.9	7.8	.
O=[N+]([O-])c1ccc(Sc2ccccc2Cl)nc1	-0.8	3.6	-0.6	2.7	6.5	45.2*	47.8*
CC(NC(=O)C1CC1)C(c1cccs1)N1CCN(c2ccccc2)CC1 (stereo unspecified)	-0.7	-2.0	0.8	2.1	0.8	5.7	.
O=C(CCCn1c(=O)[nH]c2ccsc2c1=O)NCc1cccs1	3.3	-1.5	7.6	4.8	2.2	-4.1	.
CCCCCCCCCCCCCCCC[n+]1cccc2ccccc21	7.0	7.9	9.2	12.6	7.5	32.5*	57.2*
N#CC(=C1Nc2ccccc2N1)S(=O)(=O)c1ccccc1	-3.3	-2.1	-5.0	-4.3	6.0	-11.0	.
CN(C)C(=O)N1CCC(C(=O)N2CCCC(C(=O)c3ccc(C(C)(C)C)cc3)C2)CC1 (stereo unspecified)	2.1	4.1	3.1	1.9	5.5	34.1*	33.9*
O=C(NC(=S)Nc1ccc(Cl)c(C(=O)O)c1)c1cccc(COc2ccccc2)c1	-2.8	6.6	-7.7	-3.9	-3.3	37.0*	38.0*
c1ccc(-c2ccc(C(c3ccccc3)n3ccnc3)cc2)cc1 (stereo unspecified)	-3.6	-3.9	-5.0	2.3	2.9	27.4*	23.1
Cc1coc2c(C)c3oc(=O)c(CCC(=O)N4CCC(C(=O)NCCCC(=O)O)(c5ccccc5)CC4)c(C)c3cc12	-0.1	0.6	1.4	-3.1	3.4	-2.4	.
COc1ccc(N2CCN(C(=O)C3CCN(S(=O)(=O)c4ccccc4)CC3)CC2)cc1	-2.3	-1.9	19.4	1.8	5.4	37.5*	44.1*
CC(C)(C)NC(=O)c1cccc2c1-c1ccccc1C2=O	-1.7	0.9	-9.7	-0.9	0.8	-2.1	.
CC(=O)c1ccc(N2CCN(C(=O)c3ccc(OCc4c(C)noc4C)cc3)CC2)cc1	5.7	-3.9	-6.9	-4.7	-1.3	36.6*	28.4*
CCCCCC1=C(C(=O)OC)C(C(=O)OCC)N(S(=O)(=O)C(F)(F)F)c2ccccc21 (stereo unspecified)	5.8	.	.	.	.	.	.
CCCS(=O)(=O)c1c(S(=O)(=O)CCC)c2c(C)cccn2c1C(N)=O	-2.2	2.6	0.6	-0.2	0.4	0.7	.
O=C(O)c1cccc2c1C(=O)c1ccccc1C2=O	-1.7	1.2	-3.0	2.2	1.7	-1.6	.
CSc1ccc(/C=N/Nc2nc(C)cc(=O)[nH]2)cc1	1.6	3.6	8.8	1.9	-9.1	3.2	.
CCOc1cc(/C=N/NC(=O)C(=O)N2CCCC2)ccc1O	1.6	0.7	-0.4	2.4	6.2	6.5	.
CN=C1SC(CC(=O)Nc2ccc(F)cc2F)C(=O)N1/N=C(\C)c1cccc(OCC(=O)O)c1 (stereo unspecified)	2.9	-1.1	5.3	1.5	7.1	25.8*	24.5
